Source: PubChem BioAssay (NCATS)
Several values for one entry are separate records, joined by “and”; a condition that tells them apart may be missing. Equal values may be shown once. Records with an inconclusive call do not appear. Entries that show only a call come without a potency. Values without a mark were called inactive. Activity calls are given as the source filed them. Unless noted, the call rests on the fitted dose curve; in most records, active means well fitted curve in the direction sought with a large enough effect; inconclusive means small, poorly fitted or top-dose-only effect, or another doubt; inactive means no such curve, though single readings can be large; an effect the other way counts as inactive or inconclusive.

Key:
[1] = biological target: Cytochrome P450 2C9 (Homo sapiens) (UniProt P11712); assay: Cytochrome P450 family 2 subfamily C member 9 (CYP2C9) small molecule antagonists: luciferase biochemical (cell-free) qHTS assay (AID 1645842; active means well fitted curve in the direction sought with a large enough effect in the repeat runs; an effect the other way counts as inactive or inconclusive; further: nearly all actives have a fitted effect of over 55% in size; further: potency means the concentration at half of the fitted maximal effect); details: P450-Glo CYP2C9 enzyme assay, luciferin luminescence; series mostly up to 57.4 µM
In short: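 P450-Glo CYP2C9 system: proluciferin substrate with enzyme in mix containing 0.4% BSA, 10 min at room temperature, then NADPH regeneration solution added and incubated 1 h at 37C. Detection reagent stopped reaction; luminescence read after 20 min as RLU.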

[2] = biological target: Papain (Carica papaya) (UniProt P00784); assay: Primary qHTS assay for inhibitors of the protease papain (AID 1645873); details: papain Z-FR-AMC cleavage, AMC fluorescence; series mostly up to 49.8 µM;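 further: papain turnover of Z-FR-AMC read as the AMC fluorescence gain over 10 min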; further: potency means the concentration at half of the fitted maximal effect
[3] = Primary qHTS for inhibitors of nuclear receptor binding SET domain protein 2 (NSD2) in an isogenic RCH-ACV NSD2 p.E1099K mutant (9B) (AID 1645876); details: RCH-ACV NSD2 E1099K (9B) viability, CellTiter-Glo, 72 h; series mostly up to 44.9 µM; further: nearly all actives have a fitted effect of over 70% in size; further: potency means the concentration at half of the fitted maximal effect
[4] = Primary qHTS for inhibitors of nuclear receptor binding SET domain protein 2 (NSD2) in an RCH-ACV wild type WT cells (2C) (AID 1645877); details: RCH-ACV (leukaemia line) NSD2 WT (2C) viability, CellTiter-Glo, 72 h; series mostly up to 44.9 µM; further: nearly all actives have a fitted effect of over 70% in size; further: potency means the concentration at half of the fitted maximal effect
[5] = biological target: Rap guanine nucleotide exchange factor 3 (Homo sapiens) (UniProt O95398); assay: Confirmatory qHTS for antagonist of cAMP-regulated guanine nucleotide exchange factor 3 (EPAC1) (AID 1645880); details: EPAC1 Rap1B-BODIPY-GDP exchange, fluorescence; series mostly up to 115 µM; further: nearly all actives have a fitted effect of over 55% in size
In short: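 Released BODIPY-GDP fluoresces less than Rap1-bound BODIPY-GDP; the signal is followed at 480/540 nm at 5-min intervals over 30 min, after 5 min at room temperature. Reactions contain 100 nM EPAC1, 250 nM RAP1B-BODIPY-GDP and 50 uM GDP; results are normalized to ATA and DMSO.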

[6] = biological target: Rap guanine nucleotide exchange factor 3 (Homo sapiens) (UniProt O95398); assay: Confirmatory qHTS for agonist of cAMP-regulated guanine nucleotide exchange factor 3 (EPAC1) (AID 1645881); details: EPAC1 Rap1B BODIPY-GDP exchange fluorescence; series mostly up to 154 µM;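 further: EPAC1 catalysed release of BODIPY-GDP from Rap1B seen as fluorescence loss; nearly all actives have a fitted effect of over 75% in size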
[7] = biological target: Rap guanine nucleotide exchange factor 4 (Homo sapiens) (UniProt Q8WZA2); assay: Confirmatory qHTS for agonist of cAMP-regulated guanine nucleotide exchange factor 4 (EPAC2) (AID 1645884); details: EPAC2 GEF activity, Rap1B-BODIPY-GDP fluorescence; series mostly up to 154 µM;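 further: nucleotide exchange releases bodipy-GDP from Rap1 and this lowers its fluorescence; nearly all actives have a fitted effect of over 65% in size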
[8] = biological target: Rap guanine nucleotide exchange factor 4 (Homo sapiens) (UniProt Q8WZA2); assay: Confirmatory qHTS for antagonist of cAMP-regulated guanine nucleotide exchange factor 4 (EPAC2) (AID 1645885); details: EPAC2 Rap1B-BODIPY-GDP exchange fluorescence, biochemical; series mostly up to 114 µM; further: potency means the concentration at half of the fitted maximal effect; nearly all actives have a fitted effect of over 25% in size
[9] = biological target: Rap guanine nucleotide exchange factor 3 (Homo sapiens) (UniProt O95398); assay: Counterscreen qHTS for antagonist of cAMP-regulated guanine nucleotide exchange factor 3 (EPAC1) (AID 1645888); details: Rap1B-BODIPY-GDP nucleotide exchange, fluorescence; series mostly up to 154 µM
From the text: Assay Provider (PI): Xiaodong Cheng Ph.D. The University of Texas Medical Branch, […], TX MLPCN Grant: NS066510 In multi-cellular eukaryotic organisms, the effects of cAMP are transduced by two ubiquitously-expressed intracellular cAMP receptors, the classic protein kinase A/cAMP-dependent protein kinase (PKA/cAPK) and the more recently discovered exchange protein directly activated by cAMP/cAMP-regulated guanine nucleotide exchange factor (EPAC/cAMP-GEF). Both PKA and EPAC are ubiquitously expressed in all tissues, and an increase in intracellular cAMP levels will lead to the activation of both PKA and EPAC. Therefore, careful dissections of the individual role and relative contribution of EPAC and PKA within the overall cAMP signaling in various model systems are critical for further elucidating the mechanism of cAMP signaling. To date no EPAC-specific antagonists and agonist, as well as isoform-specific agonists have been reported, and developing EPAC-specific pharmacological probes to determine the physiological functions that EPAC play in the overall cAMP-mediated signaling remains a major challenge within the research field. Furthermore, identified regulators of EPAC may lead to new mechanism-based therapeutic strategies specifically targeting the EPAC / cAMP-signaling components as EPAC has been implicated to play important roles in major human pathological conditions such as diabetes, heart disease, and cancer. This qHTS will be used to screen the Molecular Libraries Small Molecule Repository (MLSMR) as a concentration-titration series using the NCGC unique quantitative screening (qHTS) platform to find activators for EPAC1. In addition, this assay will also be used as a counterscreen for the EPAC2 qHTS. This fluorescent based assay is developed and validated for EPAC1 that measures exchange using EPAC effector Rap1 complex with BODIPY-GDP, a GDP analog with a tethered fluorophores. Activators are identified by monitoring the change in fluorescence signal as the exchanged free BODIPY-GDP has a reduced fluorescence compared to Rap1-bound BODIPY-GDP. Increase in signal (activation) is the desired outcome for the EPAC1 agonist while no activity in this assay is desired for the EPAC2 agonist counterscreen. Reference: [1] de Rooij, J., Zwartkruis, F. J., Verheijen, M. H., Cool, R. H., Nijman, S. M., Wittinghofer, A., and Bos, J.L. (1998) Nature 396, 474-477. […]
EPAC1 Counterscreen PROTOCOL TABLE SEQUENCE No. (e.g., 1, 2, 3, etc.); […] […] Fluorescence. (Read 1), Ex/Em = 480 nm / 540 nm. […] Fluorescence. (Read 2), Ex/Em = 480 nm/ 540 nm. […] Fluorescence. (Read 3), Ex/Em = 480 nm / 540 nm. […] Fluorescence. (Read 4), Ex/Em = 480 nm / 540 nm. […]

Rap guanine nucleotide exchange factor 3 (Homo sapiens), sequence (O95398 whole entry, looked up): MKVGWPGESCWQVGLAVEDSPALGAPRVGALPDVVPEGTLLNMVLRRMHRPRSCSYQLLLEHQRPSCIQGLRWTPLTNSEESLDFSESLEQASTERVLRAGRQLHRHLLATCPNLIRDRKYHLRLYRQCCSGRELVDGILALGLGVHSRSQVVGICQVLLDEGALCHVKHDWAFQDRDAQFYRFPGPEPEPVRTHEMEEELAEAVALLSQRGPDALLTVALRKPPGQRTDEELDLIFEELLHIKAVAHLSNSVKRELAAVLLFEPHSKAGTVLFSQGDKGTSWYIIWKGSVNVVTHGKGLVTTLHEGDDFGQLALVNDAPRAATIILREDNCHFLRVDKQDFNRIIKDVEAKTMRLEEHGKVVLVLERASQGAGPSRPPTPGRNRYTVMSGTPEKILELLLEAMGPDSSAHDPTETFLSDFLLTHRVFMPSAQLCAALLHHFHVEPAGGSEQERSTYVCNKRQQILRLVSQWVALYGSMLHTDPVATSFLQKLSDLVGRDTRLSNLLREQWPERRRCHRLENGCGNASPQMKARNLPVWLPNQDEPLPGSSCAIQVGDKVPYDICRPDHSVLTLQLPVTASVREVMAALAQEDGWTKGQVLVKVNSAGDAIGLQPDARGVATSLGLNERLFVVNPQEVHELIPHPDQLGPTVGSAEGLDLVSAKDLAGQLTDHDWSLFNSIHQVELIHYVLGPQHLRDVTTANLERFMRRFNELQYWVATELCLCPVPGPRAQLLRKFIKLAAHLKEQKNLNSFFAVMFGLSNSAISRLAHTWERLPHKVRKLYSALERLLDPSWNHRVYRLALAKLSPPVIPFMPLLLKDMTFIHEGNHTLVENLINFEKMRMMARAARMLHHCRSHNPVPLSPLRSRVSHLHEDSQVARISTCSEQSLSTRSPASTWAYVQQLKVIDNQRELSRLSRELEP
Cytochrome P450 2C9 (Homo sapiens), sequence (P11712 whole entry, looked up): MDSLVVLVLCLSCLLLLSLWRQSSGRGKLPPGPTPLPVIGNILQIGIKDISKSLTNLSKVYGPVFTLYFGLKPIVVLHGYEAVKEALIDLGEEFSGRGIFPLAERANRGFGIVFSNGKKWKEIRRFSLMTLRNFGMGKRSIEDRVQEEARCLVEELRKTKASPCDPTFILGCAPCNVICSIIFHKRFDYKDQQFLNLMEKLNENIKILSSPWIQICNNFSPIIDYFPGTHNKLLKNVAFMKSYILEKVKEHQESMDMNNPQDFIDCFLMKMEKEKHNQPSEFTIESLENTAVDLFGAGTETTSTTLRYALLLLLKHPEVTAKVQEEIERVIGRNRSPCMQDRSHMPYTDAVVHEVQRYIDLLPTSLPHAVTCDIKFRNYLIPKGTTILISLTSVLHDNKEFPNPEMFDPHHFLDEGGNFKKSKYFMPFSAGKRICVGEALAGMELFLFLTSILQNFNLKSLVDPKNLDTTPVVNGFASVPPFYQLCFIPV
Papain (Carica papaya), sequence (P00784 whole entry, looked up, the tested form may be a part): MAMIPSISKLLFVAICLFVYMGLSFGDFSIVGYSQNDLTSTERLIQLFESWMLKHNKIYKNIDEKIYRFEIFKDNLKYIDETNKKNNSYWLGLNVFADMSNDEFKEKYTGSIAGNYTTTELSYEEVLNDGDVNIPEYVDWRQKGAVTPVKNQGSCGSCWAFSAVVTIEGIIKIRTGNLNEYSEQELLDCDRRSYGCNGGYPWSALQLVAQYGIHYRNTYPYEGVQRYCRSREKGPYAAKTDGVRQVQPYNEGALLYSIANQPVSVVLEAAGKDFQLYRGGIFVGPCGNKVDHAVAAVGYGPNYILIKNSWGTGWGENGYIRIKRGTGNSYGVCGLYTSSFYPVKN
Rap guanine nucleotide exchange factor 4 (Homo sapiens), sequence (Q8WZA2 whole entry, looked up): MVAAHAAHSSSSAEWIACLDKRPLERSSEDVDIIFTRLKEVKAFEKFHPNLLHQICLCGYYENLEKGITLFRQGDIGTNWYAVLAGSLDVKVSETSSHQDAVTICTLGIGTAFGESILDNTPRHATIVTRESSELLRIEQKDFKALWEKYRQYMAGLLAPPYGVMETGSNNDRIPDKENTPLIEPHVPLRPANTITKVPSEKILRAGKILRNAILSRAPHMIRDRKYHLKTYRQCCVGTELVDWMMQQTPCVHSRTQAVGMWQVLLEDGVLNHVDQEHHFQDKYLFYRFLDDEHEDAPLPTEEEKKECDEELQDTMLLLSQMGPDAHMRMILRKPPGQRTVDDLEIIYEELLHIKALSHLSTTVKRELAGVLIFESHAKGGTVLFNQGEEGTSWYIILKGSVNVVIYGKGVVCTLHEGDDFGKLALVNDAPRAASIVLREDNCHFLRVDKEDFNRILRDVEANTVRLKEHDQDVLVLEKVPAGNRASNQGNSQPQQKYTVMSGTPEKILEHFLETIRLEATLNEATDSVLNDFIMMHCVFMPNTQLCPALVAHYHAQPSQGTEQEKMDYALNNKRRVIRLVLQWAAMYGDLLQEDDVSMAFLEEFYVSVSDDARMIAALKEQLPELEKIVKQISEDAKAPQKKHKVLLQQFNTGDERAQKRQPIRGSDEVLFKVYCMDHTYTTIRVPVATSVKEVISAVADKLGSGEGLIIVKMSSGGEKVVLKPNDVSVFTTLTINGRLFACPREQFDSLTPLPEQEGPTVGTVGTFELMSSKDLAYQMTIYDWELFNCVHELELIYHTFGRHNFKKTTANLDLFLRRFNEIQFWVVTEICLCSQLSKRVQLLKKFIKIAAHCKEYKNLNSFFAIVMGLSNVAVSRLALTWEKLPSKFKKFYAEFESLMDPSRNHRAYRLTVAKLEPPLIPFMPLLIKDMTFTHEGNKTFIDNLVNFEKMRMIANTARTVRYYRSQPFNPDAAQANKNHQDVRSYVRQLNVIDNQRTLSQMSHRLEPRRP

## Cc1ccc(C(=O)Nc2ccc(S(=O)(=O)O)c3cc(S(=O)(=O)O)cc(S(=O)(=O)O)c23)cc1NC(=O)c1cccc(NC(=O)Nc2cccc(C(=O)Nc3cc(C(=O)Nc4ccc(S(=O)(=O)O)c5cc(S(=O)(=O)O)cc(S(=O)(=O)O)c45)ccc3C)c2)c1
[1]
  Potency: inactive
[2]
  Potency: 7.08 µM (active)
[3]
  Potency: inactive
[4]
  Potency: inactive

## COc1nc(C)nc(Cl)c1NC1=NCCN1
[1]
  Potency: inactive
[2]
  Potency: inactive
[3]
  Potency: inactive
[4]
  Potency: inactive

## NCCCCCC(=O)O
[1]
  Potency: inactive
[2]
  Potency: inactive
[3]
  Potency: inactive
[4]
  Potency: inactive

## Nc1c2c(nc3ccccc13)CCCC2
[1]
  Potency: inactive
[3]
  Potency: inactive
[4]
  Potency: inactive

## NS(=O)(=O)c1cc2c(cc1Cl)NCNS2(=O)=O
[1]
  Potency: inactive
[2]
  Potency: inactive
[3]
  Potency: inactive
[4]
  Potency: inactive

## CC(C)NCC(O)COc1ccc(CCOCC2CC2)cc1 (stereo not drawn)
[1]
  Potency: inactive
[2]
  Potency: inactive
[3]
  Potency: inactive
[4]
  Potency: inactive

## Cn1ccc2cc3c(cc21)CCN3C(=O)Nc1cccnc1
[1]
  Potency: inactive
[2]
  Potency: inactive
[3]
  Potency: inactive
[4]
  Potency: inactive

## NC(=O)OCC(COC(N)=O)c1ccccc1
[1]
  Potency: inactive
[2]
  Potency: inactive
[3]
  Potency: inactive
[4]
  Potency: inactive

## O=C(C1CCCCC1)N1CC(=O)N2CCc3ccccc3C2C1 (stereo not drawn)
[1]
  Potency: inactive
[2]
  Potency: inactive
[3]
  Potency: inactive
[4]
  Potency: inactive

## COc1cc2c(c(OC)c1OC)-c1ccc(OC)c(=O)cc1[C@@H](NC(C)=O)CC2
[1]
  Potency: inactive
[2]
  Potency: inactive
[3]
  Potency: 33.5 nM (active) and 33.2 nM (active)
[4]
  Potency: 15 nM (active) and 26.3 nM (active)

## Cc1cn([C@H]2C[C@H](N=[N+]=[N-])[C@@H](CO)O2)c(=O)[nH]c1=O
[1]
  Potency: inactive
[3]
  Potency: inactive

## CCc1cccc2c3c([nH]c12)C(CC)(CC(=O)O)OCC3 (stereo not drawn)
[1]
  Potency: 18.2 µM (active)
[2]
  Potency: inactive
[3]
  Potency: inactive
[4]
  Potency: inactive

## Clc1ccccc1C(c1ccccc1)(c1ccccc1)n1ccnc1
[1]
  Potency: 0.977 µM (active)
[2]
  Potency: inactive
[3]
  Potency: 10.5 µM (active)
[4]
  Potency: 9.34 µM (active)
[5]
  outcome: inactive
[6]
  Potency: inactive
[7]
  Potency: inactive
[8]
  Potency: 9.87 µM (active) and 5.3 µM (active)
[9]
  activity change, negative = inhibition: 6.78% [at 30.8 µM]

## CN(CCOc1ccc(NS(C)(=O)=O)cc1)CCc1ccc(NS(C)(=O)=O)cc1
[1]
  Potency: inactive
[2]
  Potency: inactive
[3]
  Potency: inactive
[4]
  Potency: inactive
